From PubChem BioAssay (NCATS)
Records with an inconclusive call do not appear. Activity calls are given as the source filed them. Calls follow the shape of the dose curve; as a rule, active = well fitted inhibition curve with a large enough effect; inconclusive = small, poorly fitted or top-dose-only effect; inactive = flat fitted curve, though single readings scatter.
% is scaled to controls: 0 for no effect and ±100 for the full control effect.

What follows are compounds tested against Phospholipid hydroperoxide glutathione peroxidase GPX4 (Homo sapiens) (UniProt P36969) (assay: Primary qHTS Assay for Inhibitors of Recombinant Selenoprotein Glutathione Peroxidase 4 (GPX4) (AID 1845192; also: nearly all actives have a fitted effect of over 65% in size)). Conditions: recombinant GPX4, GR-coupled NADPH fluorescence, 15 min; series mostly up to 50 µM; activity change, negative = inhibition: at the top concentration.
Sequence of Phospholipid hydroperoxide glutathione peroxidase GPX4 (Homo sapiens) (P36969 whole entry, looked up): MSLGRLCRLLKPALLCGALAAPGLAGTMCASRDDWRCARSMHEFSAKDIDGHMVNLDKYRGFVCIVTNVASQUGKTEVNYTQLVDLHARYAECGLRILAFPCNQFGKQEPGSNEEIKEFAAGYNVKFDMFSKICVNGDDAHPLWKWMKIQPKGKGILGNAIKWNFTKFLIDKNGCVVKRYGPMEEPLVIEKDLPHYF
Method in brief: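 NADPH consumption, followed by fluorescence at 340/450 nm between 0 and 15 min, reports GPX4 activity via coupled glutathione reductase (100 nM). Enzyme 200 nM was pre-exposed to compound 30 min; 0.5 mM cumene hydroperoxide and 1 mM GSH served as substrates.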
With `CC(CN(C)C)CN1c2ccccc2Sc2ccc(C(F)(F)F)cc21` (stereo not drawn) the “outcome” value was “inactive”. `O=C1c2ccccc2C(=O)c2c1ccc(O)c2O` was tested, and the “activity change, negative = inhibition” value was -3.45% (inactive). For `OCCOCCOCCO`, the “activity change, negative = inhibition” value was 0.0595% (inactive).
